Records with an inconclusive call do not appear. The source made the active and inactive calls. Unless noted, the call rests on the fitted dose curve; in most records, active means well fitted curve in the direction sought with a large enough effect in the repeat runs; inconclusive means weak or mixed curves; inactive means no such curve, though single readings can be large; an effect the other way counts as inactive or inconclusive.
Tests used:
[1] = qHTS assay to identify small molecule antagonists of the androgen receptor (AR) signaling pathway using the MDA cell line in the presence of 0.5 nM R1881 - cell viability counter screen (AID 1259242); further: nearly all actives have a fitted effect of over 45% in size
Outline: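 Live-cell protease fluorescence, CellTiter-Fluor, 30 min at 37C. Cells: MDA-kb2, 3,000/well, preincubated 5 hr. Compounds plus 0.5 nM R1881 final, 16 hr, 37C, 0% CO2.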

[2] = target: Estrogen receptor (Homo sapiens) (UniProt P03372); experiment: qHTS assay to identify small molecule antagonists of the estrogen receptor alpha (ER-alpha) signaling pathway using the BG1 cell line in the presence of 0.1 nM 17-beta-estradiol (AID 1259244); further: nearly all actives have a fitted effect of over 50% in size
Outline: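 Luminescence after ONE-Glo (30 min, room temperature) measured ERE-luciferase activity in VM7Luc4E2 cells treated 22 h with compound and 0.1 nM final 17beta-estradiol as stimulator.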

[3] = qHTS assay to identify small molecule HDAC inhibitors (AID 1259364);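 further: wild-type HCT-116 cells with endogenous class I/II HDAC activity; top concentration of the series differs between compounds; nearly all actives have a fitted effect of over 45% in size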
Outline: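 HCT-116 (wild type), 1,500 cells/well, overnight; compound 2 hr 37C 5% CO2; HDAC-Glo I/II reagent 30 min RT; luminescence readout.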

[4] = qHTS assay to identify small molecule agonists of the sonic hedgehog signaling (Shh) pathway - cell viability counter screen (AID 1259366); further: nearly all actives have a fitted effect of over 50% in size
Outline: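 Same-well cytotoxicity read. Gli1-Luc reporter 3T3 cells; compounds 24hr, 37C/5% CO2; CellTiter-Fluor fluorescence.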

[5] = qHTS assay to identify small molecule antagonists of the sonic hedgehog signaling (Shh) pathway - cell viability counter screen (AID 1259367); further: nearly all actives have a fitted effect of over 55% in size
Outline: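 CellTiter-Fluor signal in conditioned medium-stimulated 3T3 Gli1-Luc cells, 23 hr compound exposure, 37C.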

[6] = qHTS assay to identify small molecule agonists of the sonic hedgehog signaling (Shh) pathway (AID 1259368; calls by dose curve;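 further: NIH/3T3-derived 3T3Gli1-Luc cells carrying a stable Gli1-driven firefly luciferase reporter; series mostly up to about 92 µM; nearly all actives have a fitted effect of over 15% in size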)
Outline: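 Read-out: firefly luciferase luminescence from a Gli1 response element reporter stably integrated in NIH/3T3-derived 3T3Gli1-Luc cells, measured 30 min at room temperature after reagent addition. Compound exposure lasted 24 hr at 37 C, 5% CO2.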

[7] = qHTS assay to identify small molecule antagonists of the sonic hedgehog signaling (Shh) pathway (AID 1259369; calls by dose curve; further: nearly all actives have a fitted effect of over 45% in size)
Outline: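 Luminescence readout: firefly Luc under Gli1 response element in 3T3Gli1-Luc cells (NIH/3T3 clone). Antagonist mode, stimulation by conditioned medium; compound exposure 24hr at 37 C, 5% CO2.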

[8] = target: Estrogen receptor beta (Homo sapiens) (UniProt Q92731); experiment: qHTS assay to identify small molecule agonists of the estrogen receptor beta (ER-beta) signaling pathway (AID 1259377; active means well fitted activation curve with a large enough effect in the signal ratio in the repeat runs, not every such curve was filed as active; the % refers to the signal ratio)
Outline: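 Read-out: beta-lactamase FRET fluorescence. Cell line: ER-beta-UAS-bla HEK293T in 2% charcoal-stripped FBS. Exposure: 16 hr at 37C. Substrate step: 2 h at room temperature.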

[9] = target: Estrogen receptor beta (Homo sapiens) (UniProt Q92731); experiment: qHTS assay to identify small molecule antagonists of the estrogen receptor beta (ER-beta) signaling pathway (AID 1259378; active means well fitted inhibition curve with a large enough effect in the signal ratio in the repeat runs, not every such curve was filed as active; the % refers to the signal ratio)
Outline: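 Antagonist mode: compounds added to beta-lactamase reporter HEK293T ER-beta-UAS cells stimulated with E2 (1nM final), 16 hr at 37C. LiveBLAzer B/G FRET substrate, 2 hours room temperature, fluorescence read-out.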

[10] = qHTS assay to identify small molecule agonists of the androgen receptor (AR) signaling pathway in the presence of an antagonist - cell viability counter screen (AID 1259379);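 further: MDA-kb2 human breast cancer cells carrying an MMTV luciferase reporter; series mostly up to about 92 µM; nearly all actives have a fitted effect of over 25% in size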
Outline: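 Viability counter screen: CellTiter-Fluor fluorescence, measured in the same wells as the luciferase read-out. MDA-kb2 cells, 3,000/well, with nilutamide at 3.0uM final and compounds at 15 concentrations, 16 hr at 37C, 0% CO2.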

[11] = qHTS assay to identify small molecule agonists of the estrogen receptor beta (ER-beta) signaling pathway - cell viability counter screen (AID 1259380); further: nearly all actives have a fitted effect of over 30% in size
Outline: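 Luminescence read-out (CellTiter-Glo, 30 min, room temp) taken in the same wells as the beta-lactamase reporter assay; ER-beta-UAS-bla HEK293T cells exposed to DMSO-dissolved compounds for 16 hr at 37C in 2% charcoal-stripped FBS medium.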

[12] = qHTS assay to identify small molecule antagonists of the estrogen receptor beta (ER-beta) signaling pathway - cell viability counter screen (AID 1259382);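 further: HEK293T cells carrying ER-beta-UAS-bla reporter stimulated with estradiol; series mostly up to about 92 µM; nearly all actives have a fitted effect of over 55% in size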
Outline: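 Luminescent ATP read-out (CellTiter-Glo, 30 min, RT) taken in the same wells as the bla reporter assay. HEK293T ER-beta-UAS-bla cells in 2% charcoal-stripped FBS were exposed to compounds with 1nM E2 for 16 hr at 37C.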

[13] = target: Estrogen receptor (Homo sapiens) (UniProt P03372); experiment: qHTS assay to identify small molecule agonists of the estrogen receptor alpha (ER-alpha) signaling pathway in the presence of an antagonist (AID 1259383; calls by dose curve; further: top concentration of the series differs between compounds; nearly all actives have a fitted effect of over 15% in size)
Outline: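 Luciferase luminescence (ONE-Glo, 30min at room temperature) measured in VM7Luc4E2 cells after 22hr compound exposure at 15 concentrations, with 10.0nM ICI-182,780 final present; cells express endogenous ER-alpha and carry four EREs upstream of luciferase.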

[14] = qHTS assay to identify small molecule agonists or antagonists of the thyroid stimulating hormone receptor (TSHR) signaling pathway - wild type cell line counter screen (AID 1259384; calls by dose curve)
Outline: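 Counter screen in untransfected Hek293: compounds (15-point titration, triplicate) plus phosphodiesterase inhibitor Ro20-1724 added after 18 h plating; 30 min RT. Intracellular cAMP via competitive d2/cryptate immunoassay, 1 h incubation.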

[15] = target: Thyrotropin receptor (Homo sapiens) (UniProt P16473); experiment: qHTS assay to identify small molecule antagonists of the thyroid stimulating hormone receptor (TSHR) signaling pathway (AID 1259385; calls by dose curve; further: nearly all actives have a fitted effect of over 20% in size)
Outline: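 Antagonist mode: compound-treated TSHR-expressing HEK293 cells were stimulated with 1.5 ng/mL TSH (final) in presence of Ro20-1724 for 30 min at RT. HTRF cAMP detection after 1 h; each compound tested at 15 concentrations, triplicate.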

[16] = qHTS assay to identify small molecule agonists of the estrogen receptor alpha (ER-alpha) signaling pathway in the presence of an antagonist - cell viability counter screen (AID 1259386);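 further: series mostly up to about 92 µM; cells exposed to compounds for 22 h at 37 °C before the viability read; nearly all actives have a fitted effect of over 30% in size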
Outline: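 Read-out: CellTiter-Fluor fluorescence after 1hr reagent incubation, measured in the same wells as the luciferase readout. VM7Luc4E2 cells were exposed to 15 compound concentrations with 10.0nM ICI-182,780 for 22hr at 37C.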

[17] = qHTS assay to identify small molecule HDAC inhibitors - cell viability counter screen (AID 1259365); further: series mostly up to about 92 µM; nearly all actives have a fitted effect of over 50% in size
Outline: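 After overnight seeding at 1,500 cells per well, wild-type HCT-116 cultures took up compounds in DMSO for 2hr at 37 C. Viable cell content came from luminescence with CellTiter-Glo.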

[18] = qHTS assay to identify small molecule phospholipidosis (PLD) inducers (AID 1259344; active means well fitted curve in the direction sought with a large enough effect; an effect the other way counts as inactive or inconclusive)
Outline: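 Accumulated phospholipid, stained red by LipidTOX during 24 h compound treatment of HepG2 cells at 37 C, is quantified from images as pit number and intensity, normalised per cell using Hoechst-stained nuclei.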

[19] = target: Progesterone receptor (Homo sapiens) (UniProt P06401); experiment: qHTS assay to identify small molecule agonists of the progesterone receptor (PR) signaling pathway (AID 1346784; calls by dose curve; further: nearly all actives have a fitted effect of over 30% in size)
Outline: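 Compounds were tested for PR agonism in HEK 293T cells bearing a beta-lactamase gene under UAS control. Treatment lasted 16 hr at 37C; signal came from fluorescence of a FRET substrate.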

Measured: Potency

Estrogen receptor beta (Homo sapiens), sequence (Q92731 whole entry, looked up): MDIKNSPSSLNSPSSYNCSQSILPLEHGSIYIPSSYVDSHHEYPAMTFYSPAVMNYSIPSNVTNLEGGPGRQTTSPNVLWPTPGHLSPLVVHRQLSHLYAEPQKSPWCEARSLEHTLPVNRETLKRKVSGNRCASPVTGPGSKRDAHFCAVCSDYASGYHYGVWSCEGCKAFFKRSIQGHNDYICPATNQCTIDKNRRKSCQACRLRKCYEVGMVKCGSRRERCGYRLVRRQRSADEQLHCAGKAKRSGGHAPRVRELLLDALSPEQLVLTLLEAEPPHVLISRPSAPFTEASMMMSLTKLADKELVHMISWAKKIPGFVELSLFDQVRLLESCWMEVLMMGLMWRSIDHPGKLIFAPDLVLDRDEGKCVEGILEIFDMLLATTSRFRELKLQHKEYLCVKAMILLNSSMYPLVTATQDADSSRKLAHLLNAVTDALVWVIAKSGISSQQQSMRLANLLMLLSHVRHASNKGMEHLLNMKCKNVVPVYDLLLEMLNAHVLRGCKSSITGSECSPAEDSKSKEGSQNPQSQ
Estrogen receptor (Homo sapiens), sequence (P03372 whole entry, looked up): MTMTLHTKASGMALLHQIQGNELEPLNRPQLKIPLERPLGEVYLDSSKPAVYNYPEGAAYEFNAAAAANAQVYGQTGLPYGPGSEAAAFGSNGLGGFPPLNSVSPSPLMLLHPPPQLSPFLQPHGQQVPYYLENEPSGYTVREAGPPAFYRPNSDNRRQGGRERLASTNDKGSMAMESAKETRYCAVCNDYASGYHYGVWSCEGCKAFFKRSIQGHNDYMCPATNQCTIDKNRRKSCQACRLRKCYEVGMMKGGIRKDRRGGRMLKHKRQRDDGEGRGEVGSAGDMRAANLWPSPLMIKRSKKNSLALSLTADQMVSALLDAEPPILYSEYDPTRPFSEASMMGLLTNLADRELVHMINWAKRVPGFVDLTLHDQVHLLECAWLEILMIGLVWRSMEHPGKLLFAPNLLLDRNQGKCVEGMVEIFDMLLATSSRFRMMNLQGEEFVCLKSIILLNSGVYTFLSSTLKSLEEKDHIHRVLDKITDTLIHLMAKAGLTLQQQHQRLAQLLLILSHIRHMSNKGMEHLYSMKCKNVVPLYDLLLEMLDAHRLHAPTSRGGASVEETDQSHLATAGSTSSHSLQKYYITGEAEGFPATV
Thyrotropin receptor (Homo sapiens), sequence (P16473 whole entry, looked up): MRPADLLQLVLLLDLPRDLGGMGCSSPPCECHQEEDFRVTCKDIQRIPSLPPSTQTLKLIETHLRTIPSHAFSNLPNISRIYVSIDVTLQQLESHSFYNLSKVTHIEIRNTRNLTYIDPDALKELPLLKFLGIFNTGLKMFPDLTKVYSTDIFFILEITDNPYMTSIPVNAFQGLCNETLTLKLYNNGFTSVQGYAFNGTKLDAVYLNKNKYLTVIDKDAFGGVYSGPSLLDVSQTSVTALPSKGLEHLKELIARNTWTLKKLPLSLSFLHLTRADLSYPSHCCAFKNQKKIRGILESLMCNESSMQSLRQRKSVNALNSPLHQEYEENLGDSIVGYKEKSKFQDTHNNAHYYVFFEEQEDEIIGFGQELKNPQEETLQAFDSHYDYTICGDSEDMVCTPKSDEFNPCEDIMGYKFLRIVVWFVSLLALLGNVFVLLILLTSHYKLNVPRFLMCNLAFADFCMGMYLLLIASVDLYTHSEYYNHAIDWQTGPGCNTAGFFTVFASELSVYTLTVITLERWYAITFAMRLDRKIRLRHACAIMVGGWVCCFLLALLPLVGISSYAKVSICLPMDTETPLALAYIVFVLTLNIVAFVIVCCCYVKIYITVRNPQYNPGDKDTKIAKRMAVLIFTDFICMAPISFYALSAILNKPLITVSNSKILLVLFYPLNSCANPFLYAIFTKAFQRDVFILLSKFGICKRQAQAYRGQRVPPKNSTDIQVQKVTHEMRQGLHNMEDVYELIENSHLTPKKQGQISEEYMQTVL
Progesterone receptor (Homo sapiens), sequence (P06401 whole entry, looked up): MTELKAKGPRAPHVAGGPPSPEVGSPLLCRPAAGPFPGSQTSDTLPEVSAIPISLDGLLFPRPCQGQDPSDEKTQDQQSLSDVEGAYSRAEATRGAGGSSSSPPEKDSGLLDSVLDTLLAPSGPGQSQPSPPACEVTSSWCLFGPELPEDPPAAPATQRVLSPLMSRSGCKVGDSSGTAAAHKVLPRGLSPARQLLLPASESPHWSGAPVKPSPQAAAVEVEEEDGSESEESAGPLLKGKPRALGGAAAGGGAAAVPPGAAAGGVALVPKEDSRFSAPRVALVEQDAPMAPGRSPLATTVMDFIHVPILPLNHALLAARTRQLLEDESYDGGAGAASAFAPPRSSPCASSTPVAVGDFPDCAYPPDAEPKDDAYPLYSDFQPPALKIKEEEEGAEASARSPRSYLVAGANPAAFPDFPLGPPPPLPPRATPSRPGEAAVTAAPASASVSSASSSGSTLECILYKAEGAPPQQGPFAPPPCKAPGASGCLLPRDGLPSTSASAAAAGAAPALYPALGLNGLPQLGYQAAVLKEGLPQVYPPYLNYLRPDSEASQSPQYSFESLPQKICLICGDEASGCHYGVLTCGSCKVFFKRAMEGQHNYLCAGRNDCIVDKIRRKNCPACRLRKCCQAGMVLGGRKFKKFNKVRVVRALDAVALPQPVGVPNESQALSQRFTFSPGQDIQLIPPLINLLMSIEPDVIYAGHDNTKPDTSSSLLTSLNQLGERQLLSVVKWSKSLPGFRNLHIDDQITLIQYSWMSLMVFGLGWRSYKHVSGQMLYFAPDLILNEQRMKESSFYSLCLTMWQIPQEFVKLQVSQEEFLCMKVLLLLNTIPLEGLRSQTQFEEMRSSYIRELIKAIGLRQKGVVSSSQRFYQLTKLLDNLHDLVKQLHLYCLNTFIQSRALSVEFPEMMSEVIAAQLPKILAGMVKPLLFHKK

CCCCC(CC)CO[N+](=O)[O-] (stereo not drawn)
not listed: [17] | [18] | [19]
inactive: all other assays above

CCCC[N+](CCCC)(CCCC)CCCC
not listed: [5] | [8] | [9] | [10] | [14] | [15] | [18] | [19]
inactive: all other assays above

C[C@H]1[C@@H]2Cc3ccc(O)cc3[C@@]1(C)CCN2C
not listed: [2] | [7] | [11] | [13]
inactive: all other assays above

Cc1ncc(C[n+]2csc(CCO)c2C)c(N)n1
not listed: [2] | [13] | [18] | [19]
inactive: all other assays above

CCCCCCCCCCCCCCCl
not listed: [4] | [8] | [9] | [12] | [18]
inactive: all other assays above

c1ccc2c(c1)-c1cccc3cccc-2c13
not listed: [2] | [13] | [18]
inactive: all other assays above

O=C1CC[C@@]2(O)[C@H]3Cc4ccc(O)c5c4[C@@]2(CCN3CC2CC2)[C@H]1O5
not listed: [2] | [4] | [9] | [13]
inactive: all other assays above

Cc1nc(N(C)C)nc(OC(=O)N(C)C)c1C
not listed: [5] | [11] | [17] | [18]
inactive: all other assays above

CC(C)(C)c1ccc(CCOc2ncnc3ccccc23)cc1
not listed: [5] | [17] | [18]
inactive: all other assays above

— PubChem BioAssay (Tox21)
